# Experimental data published in PubChem BioAssay (EPA / NIEHS).
# The source made the active and inactive calls. The calls were made as follows: active = hit-call score of the fitted dose curve at least 0.9, where 1 is the maximum; inactive = score below 0.9.
# Read-out: Bcl-2 (BID) gene, BID (gene 637)
# Assay: LTEA_HepaRG_BID: Life Technologies and Expression Analysis (LTEA) Assay for Bcl-2 (BID) gene using HepaRG (AID 2283476)
# Details: mRNA level, 48 h; actives raise or lower the signal
# Outline: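 HepaRG, 48 h exposure, 8-pt half-log series, top 100 uM, 0.5% DMSO vehicle, duplicates. Readout: BID mRNA by TaqMan qRT-PCR; housekeeping-normalized; bidirectional curve fit vs DMSO baseline.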
# Chain of Caspase-3 (Homo sapiens) (P42574 whole entry, looked up): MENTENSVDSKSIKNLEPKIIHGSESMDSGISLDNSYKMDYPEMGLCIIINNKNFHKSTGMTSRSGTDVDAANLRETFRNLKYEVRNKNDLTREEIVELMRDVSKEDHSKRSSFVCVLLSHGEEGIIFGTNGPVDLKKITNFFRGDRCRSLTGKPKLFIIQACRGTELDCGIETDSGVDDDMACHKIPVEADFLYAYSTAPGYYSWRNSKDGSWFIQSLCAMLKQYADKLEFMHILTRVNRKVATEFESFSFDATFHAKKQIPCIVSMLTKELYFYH
Compound,outcome,AC50
CCCCC(O)(Cn1cncn1)c1ccc(Cl)cc1Cl (configuration not stated),inactive,
CC(C)N1C(=O)c2ccccc2NS1(=O)=O,inactive,
O=C(Nc1ccccc1-c1ccc(Cl)cc1)c1cccnc1Cl,inactive,
N#CN=C1SCCN1Cc1ccc(Cl)nc1,inactive,
CCNC(=O)NC(=O)C(C#N)=NOC,,234 nM (active)
Cc1c(COC(=O)[C@@H]2[C@H](/C=C(\Cl)C(F)(F)F)C2(C)C)cccc1-c1ccccc1,inactive,
C=C(C)CN(CC)c1c([N+](=O)[O-])cc(C(F)(F)F)cc1[N+](=O)[O-],inactive,
CC(C)C1(C)N=C(c2ncccc2C(=O)O)NC1=O (configuration not stated),inactive,
CCCC(=NOCC)C1=C(O)CC(CC(C)SCC)CC1=O (configuration not stated),inactive,
O=C1C2CC=CCC2C(=O)N1SC(Cl)(Cl)Cl (configuration not stated),inactive,
COCc1cnc(C2=NC(C)(C(C)C)C(=O)N2)c(C(=O)O)c1 (configuration not stated),inactive,
Cc1nc(N(C)C)nc(OC(=O)N(C)C)c1C,inactive,
CC(C)N1C(=O)N(c2ccccc2)CSC1=NC(C)(C)C,inactive,
Clc1cccc(C(Cl)(Cl)Cl)n1,inactive,
CC1(C)CON(Cc2ccccc2Cl)C1=O,inactive,
CN/C(=N\[N+](=O)[O-])NCc1cnc(Cl)s1,inactive,
Cc1ccc(N=CN(C)C=Nc2ccc(C)cc2C)c(C)c1,inactive,
CCN(CC)c1nc(C)cc(OP(=S)(OC)OC)n1,inactive,

Compound,outcome,AC50
COCC(C)N(C(=O)CCl)c1c(C)csc1C (configuration not stated),inactive,
CCOc1nc(C(Cl)(Cl)Cl)ns1,,1330 nM (active)
CCC(C)n1c(=O)[nH]c(C)c(Br)c1=O (configuration not stated),inactive,
Nc1cnn(-c2ccccc2)c(=O)c1Cl,inactive,
N#Cc1c(Cl)cccc1Cl,inactive,
CCN(CC)C(=O)C(C)Oc1cccc2ccccc12 (configuration not stated),inactive,
CC1(C)C(C(=O)OC(C#N)c2cccc(Oc3ccccc3)c2)C1(C)C (configuration not stated),inactive,
CC(C)Nc1nc(Cl)nc(NC(C)C)n1,inactive,
N#Cc1c[nH]cc1-c1cccc2c1OC(F)(F)O2,inactive,
Cn1c(-c2ccccc2)cc(-c2ccccc2)[n+]1C,,80000 nM (active)
CCCN(CC)CC1COC2(CCC(C(C)(C)C)CC2)O1 (configuration not stated),inactive,
CCNP(=S)(OC)O/C(C)=C/C(=O)OC(C)C (configuration not stated),inactive,
CS(=O)(=O)c1ccc(C(=O)C2C(=O)CCCC2=O)c([N+](=O)[O-])c1,inactive,
COP(=S)(OC)Oc1ccc([N+](=O)[O-])c(C)c1,inactive,
COC(=O)NC(=S)Nc1ccccc1NC(=S)NC(=O)OC,inactive,
COc1cc(Cl)c(OC)cc1Cl,inactive,
CC(C)(C)C(=O)C(Oc1ccc(Cl)cc1)n1cncn1 (configuration not stated),inactive,
CCCCOCN(C(=O)CCl)c1c(CC)cccc1CC,inactive,

# Read-out: Caspase-3 (Homo sapiens) (UniProt P42574)
# Assay: LTEA_HepaRG_CASP3: Life Technologies and Expression Analysis (LTEA) Assay for cysteine-aspartic acid protease (CASP3) using HepaRG (AID 2283477)
# Details: mRNA level, 48 h; actives raise or lower the signal
# Outline: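 In HepaRG liver cells dosed for 48 h at up to 100 uM (eight-point, duplicate), CASP3 expression changes are scored by qRT-PCR. Activity is fitted in both directions with 0.5% DMSO as baseline.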
Compound,outcome,AC50
CCCCC(O)(Cn1cncn1)c1ccc(Cl)cc1Cl (configuration not stated),inactive,
CC(C)N1C(=O)c2ccccc2NS1(=O)=O,inactive,
O=C(Nc1ccccc1-c1ccc(Cl)cc1)c1cccnc1Cl,inactive,
N#CN=C1SCCN1Cc1ccc(Cl)nc1,inactive,
CCNC(=O)NC(=O)C(C#N)=NOC,inactive,
Cc1c(COC(=O)[C@@H]2[C@H](/C=C(\Cl)C(F)(F)F)C2(C)C)cccc1-c1ccccc1,inactive,
C=C(C)CN(CC)c1c([N+](=O)[O-])cc(C(F)(F)F)cc1[N+](=O)[O-],inactive,
CC(C)C1(C)N=C(c2ncccc2C(=O)O)NC1=O (configuration not stated),inactive,
CCCC(=NOCC)C1=C(O)CC(CC(C)SCC)CC1=O (configuration not stated),inactive,
O=C1C2CC=CCC2C(=O)N1SC(Cl)(Cl)Cl (configuration not stated),inactive,
COCc1cnc(C2=NC(C)(C(C)C)C(=O)N2)c(C(=O)O)c1 (configuration not stated),inactive,
Cc1nc(N(C)C)nc(OC(=O)N(C)C)c1C,inactive,
CC(C)N1C(=O)N(c2ccccc2)CSC1=NC(C)(C)C,inactive,
Clc1cccc(C(Cl)(Cl)Cl)n1,inactive,
CC1(C)CON(Cc2ccccc2Cl)C1=O,inactive,
CN/C(=N\[N+](=O)[O-])NCc1cnc(Cl)s1,inactive,
Cc1ccc(N=CN(C)C=Nc2ccc(C)cc2C)c(C)c1,inactive,
CCN(CC)c1nc(C)cc(OP(=S)(OC)OC)n1,inactive,

Compound,outcome,AC50
COCC(C)N(C(=O)CCl)c1c(C)csc1C (configuration not stated),inactive,
CCOc1nc(C(Cl)(Cl)Cl)ns1,,1050 nM (active)
CCC(C)n1c(=O)[nH]c(C)c(Br)c1=O (configuration not stated),inactive,
Nc1cnn(-c2ccccc2)c(=O)c1Cl,inactive,
N#Cc1c(Cl)cccc1Cl,inactive,
CCN(CC)C(=O)C(C)Oc1cccc2ccccc12 (configuration not stated),inactive,
CC1(C)C(C(=O)OC(C#N)c2cccc(Oc3ccccc3)c2)C1(C)C (configuration not stated),inactive,
CC(C)Nc1nc(Cl)nc(NC(C)C)n1,inactive,
N#Cc1c[nH]cc1-c1cccc2c1OC(F)(F)O2,inactive,
Cn1c(-c2ccccc2)cc(-c2ccccc2)[n+]1C,,50000 nM (active)
CCCN(CC)CC1COC2(CCC(C(C)(C)C)CC2)O1 (configuration not stated),inactive,
CCNP(=S)(OC)O/C(C)=C/C(=O)OC(C)C (configuration not stated),inactive,
CS(=O)(=O)c1ccc(C(=O)C2C(=O)CCCC2=O)c([N+](=O)[O-])c1,inactive,
COP(=S)(OC)Oc1ccc([N+](=O)[O-])c(C)c1,inactive,
COC(=O)NC(=S)Nc1ccccc1NC(=S)NC(=O)OC,inactive,
COc1cc(Cl)c(OC)cc1Cl,inactive,
CC(C)(C)C(=O)C(Oc1ccc(Cl)cc1)n1cncn1 (configuration not stated),inactive,
CCCCOCN(C(=O)CCl)c1c(CC)cccc1CC,inactive,
